Source: PubChem
ELG1 DNA repair: qHTS screen for small molecules that inhibit ELG1-dependent DNA repair in human embryonic kidney (HEK293T) cells expressing luciferase-tagged ELG1; HEK293T ELG1-luciferase reporter, luminescence, 16 h; DNA damage induced by 5-fluorouridine; Potency, µM (highest dose often 46.1 µM), inactives show top-dose activity change, negative = inhibition, actives largely listed as inhibitors; 330,000 compounds, 2.3% hits; AID 504467, 2011; note: % is set by controls: 0 for no effect and ±100 for the full control effect; nearly all actives have a fitted effect of over 55% in size
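Overnight (16 hr) co-exposure of 2,000 cells/well to 5-fluorouridine and compound at 37 °C preceded detection. Luciferase was quantified via ONE-Glo luminescence; loss of signal denotes inhibition.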
Rab9 prom act: qHTS Assay for Rab9 Promoter Activators; Huh7 Rab9 promoter-luciferase reporter, luminescence, 24 h; Potency, µM (series often up to 9.22 µM), for inactives: at the top dose activation, negative = inhibition, most hits filed as activators; 320,000 compounds, 2.8% hits; AID 485297, 2010; note: % of control where 0% means no effect; nearly all actives have a fitted effect of over 60% in size
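Cells were plated at 1500 per well in reduced-serum medium with 10% FBS and left 2 h. Compound in DMSO was then added for 24 h at 37 °C. Reporter signal was read by luminescence after 10 min with luciferase detection reagent.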
ELG1 genotox: qHTS screen for small molecules that induce genotoxicity in human embryonic kidney (HEK293T) cells expressing luciferase-tagged ELG1; HEK293T ELG1-luciferase reporter, luminescence, 16 h; Potency, µM (doses to about 46 µM), inactives show at the top dose activity change, positive = activation, usual class: activators; 330,000 compounds, 1.3% hits; AID 504466, 2011; note: % of control where 0% means no effect; nearly all actives have a fitted effect of over 60% in size
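ELG1-luciferase HEK293T cells, 2,000/well; compound pinned in; 16 hr, 37 °C, 5% CO2; ONE-Glo, 30 min RT; luminescence on CCD imager.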
FLuc modulator: qHTS profiling assay for firefly luciferase inhibitor/activator using purifed enzyme and Km concentrations of substrates (counterscreen for miR-21 project); Luciferin 4-monooxygenase (Photinus pyralis), P08659; purified FLuc, Km substrates, luminescence inhibition; Potency, µM (top dose mostly 57.5 µM), for inactives: top-dose activity change, negative = inhibition, hits mostly inhibitors; 360,000 compounds, 6.9% hits;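 note: plate controls were vehicle for no effect and reference inhibitor for full effect; nearly all actives have a fitted effect of over 55% in size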
Target sequence (P08659 whole entry, looked up): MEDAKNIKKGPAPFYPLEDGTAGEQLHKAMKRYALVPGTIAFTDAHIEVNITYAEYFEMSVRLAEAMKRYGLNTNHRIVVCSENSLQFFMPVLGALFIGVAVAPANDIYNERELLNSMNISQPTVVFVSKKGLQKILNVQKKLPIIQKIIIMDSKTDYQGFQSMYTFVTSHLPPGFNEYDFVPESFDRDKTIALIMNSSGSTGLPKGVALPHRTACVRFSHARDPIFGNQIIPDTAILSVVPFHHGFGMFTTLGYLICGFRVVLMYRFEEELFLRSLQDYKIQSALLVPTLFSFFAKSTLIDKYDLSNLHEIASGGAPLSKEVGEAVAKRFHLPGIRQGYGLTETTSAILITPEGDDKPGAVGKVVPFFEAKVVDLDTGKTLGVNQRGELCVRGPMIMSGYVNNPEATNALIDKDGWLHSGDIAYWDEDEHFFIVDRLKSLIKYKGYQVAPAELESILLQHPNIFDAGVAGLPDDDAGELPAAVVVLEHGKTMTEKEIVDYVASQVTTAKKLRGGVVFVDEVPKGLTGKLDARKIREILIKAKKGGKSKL
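Purified P. pyralis luciferase (10nM final) with 10uM D-luciferin and 10uM ATP (Km levels) in 50mM Tris acetate pH 7.5, 10mM Mg acetate, 0.01% Tween-20, 0.05% BSA; qHTS 6-point titration, ~60 µM downward; luminescence read.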
NPC1 prom act: qHTS Assay for NPC1 Promoter Activators; Huh7 NPC1 promoter luciferase reporter, 24 h; Potency, µM (series often up to 9.22 µM), without a hit: at the top dose activation, actives largely listed as activators; AID 485313, 2010; 320,000 compounds, 2.4% hits; note: % of control where 0% means no effect; nearly all actives have a fitted effect of over 60% in size
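Huh7 cells stably carrying NPC1 promoter–luciferase, plated in Opti-MEM with 10% FBS for 2 h, were exposed to compound in DMSO for 24 h at 37 °C; luciferase reagent was added for 10 min and luminescence read.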
SMN2 splice up: qHTS Assay for Enhancers of SMN2 Splice Variant Expression; Potency, µM (top dose mostly 46.1 µM), without a hit: at the top dose activity change, positive = activation, hits mostly activators; HEK293 SMN2-luciferase splicing reporter, luminescence, 30-36 h; 210,000 compounds, 2.8% hits; note: % of control where 0% means no effect; nearly all actives have a fitted effect of over 55% in size
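qHTS luciferase splicing reporter: luminescence rises when SMN2 exon 7 is included in transfected HEK293 cells. Compound exposure lasted 30-36 h at 37C, with 4.5 mM final sodium butyrate as control, followed by a ONE-Glo read.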
Numbers without * were called inactive; ? = inconclusive; nt = no result shown; [ ] = dose if it differs, or a comment. A selection: hits, their analogues and other compounds. The true share with any hit is near 9.4%. Calls come from the whole dose curve; as a rule, active = well fitted curve in the direction sought with a large enough effect; inconclusive = small, poorly fitted or top-dose-only effect, or another doubt; inactive = no such curve, though single readings can be large; an effect the other way counts as inactive or inconclusive. Potency is the fitted concentration of half-maximal effect.

SMILES	ELG1 DNA repair	Rab9 prom act	ELG1 genotox	FLuc modulator	NPC1 prom act	SMN2 splice up
Cc1cc(C)c(Cn2c(=O)n(CCCCCC(=O)NCc3ccc4c(c3)OCO4)c(=O)c3sccc32)c(C)c1	nt	nt	nt	6.5%	nt	-4.6%
O=C(O)COc1ccc2c(-c3ccccc3)cc(=O)oc2c1	16.6%	16.3%	10.2%	19µM*	10.5%	?
O=[N+]([O-])c1cccc(-c2ccc(C(=S)N3CCOCC3)o2)c1	?	1.12µM*	?	3.01µM*	2.82µM*	11.2µM*
Cc1ccccc1OCC(=O)NC1=NCCS1	?	2.82µM*	9.2µM*	12µM*	1.78µM*	12.6µM*
COc1cccc(NC(=O)Nc2ccc3nc(C)c(C)nc3c2)c1	-17.8%	25.8%	-6.7%	?	23.4%	nt
Cc1cc(C)c(-c2n[nH]c3c2C(c2ccccc2F)N(Cc2ccco2)C3=O)c(O)c1 (centres undefined)	nt	nt	nt	-3.9%	nt	-110.8%
Fc1ccc(-c2cn3cc(Cc4ccccc4Cl)sc3n2)cc1	nt	nt	nt	0.477µM*	nt	2.24µM*
c1ccc(-n2nnc3c(N4CCOCC4)ncnc32)cc1	?	0.316µM*	?	1.51µM*	0.316µM*	11.6%
CCOc1cc(C(=O)Nc2cc(C)on2)cc(OCC)c1OCC	20.6µM*	0.5%	-10.0%	5.6%	1.9%	?
COc1ccc(-c2onc(C)c2C)cc1S(=O)(=O)N1CCN(c2cc(C)ccc2C)CC1	nt	nt	nt	-2.3%	nt	nt
COC(=O)c1ccc(NC(=O)C(=O)NCCc2csc(-c3ccc(F)cc3)n2)cc1	nt	nt	nt	-3.6%	nt	nt
CNc1ccc(/C=C(\CCC(=O)O)c2nc3ccccc3s2)cc1[N+](=O)[O-]	?	0.4%	10.3%	-16.1%	-6.8%	2.1%
O=c1c2c3c(sc2nc2sc(C4CC4)nn12)CCCC3	?	3.98µM*	5.8µM*	3.01µM*	2.51µM*	7.94µM*
COc1ccc(CNC(=O)Cn2nc(N3CCN(c4ccccc4)CC3)ccc2=O)c(OC)c1	nt	nt	nt	-1.4%	nt	nt
CCC(C)Cn1c(C)nc2ccccc21 (centres undefined)	9.2µM*	-1.9%	-6.5%	3.3%	-2.0%	-72.1%
c1coc(-c2nc3n(n2)C2(CCCCC2)[C@@H]2CCCC[C@@H]2N3)c1	nt	nt	nt	0.3%	nt	nt
CC(C)CNC(=S)Nc1ccc(S(N)(=O)=O)cc1	1.9%	-1.7%	-1.0%	-9.3%	-4.4%	7.1%
Cc1nc2ccccc2cc1OCc1ccccc1	28.8%	-11.8%	-1.8%	16.9µM*	-8.5%	-63.3%
CCCCCn1c(=O)[nH]c2cc(C(=O)NCc3ccc4c(c3)OCO4)ccc2c1=O	18.0%	-4.6%	7.3%	1.7%	-3.2%	-2.1%
COc1ccc(/C=C/C(=O)NC(=S)N2CCN(c3ccccn3)CC2)cc1	?	0.0%	10.3%	13.5µM*	5.9%	nt
CC(=O)Nc1cccc(C(=O)OCC(=O)N2CCC(c3ccccc3)=N2)c1	?	?	?	15.1µM*	?	nt
CCOC(=O)Cc1cc(=O)n2[nH]c(-c3ccc(Cl)cc3)cc2n1	0.0%	0.0%	4.4%	13.5µM*	2.7%	19.0%
O=C(CSc1cccc2cccc(Cl)c12)NC1=NCCS1	-0.2%	-9.3%	-0.3%	?	0.3%	7.1%
O=C(O)c1ccc(/C=N/Nc2ccc(C(F)(F)F)cn2)cc1	?	?	?	4.78µM*	0.398µM*	12.6µM*
